Source: ChEMBL document CHEMBL3988442, “University of Dundee, Small-Polar-MMV Screening Library” (2021)

How the values were obtained:
[1] = target: T1, Aspartate--tRNA(Asp/Asn) ligase (Mycobacterium tuberculosis (strain ATCC 25618 / H37Rv)) (UniProt P9WFW3); experiment: Assay for Asp RNA synthetase-1 from Mycobacterium tuberculosis; assay type: functional; set-up: scale not given: direction of the effect not stated beside the values; conditions: 30 µM; also: in the data most compounds retested in dose-response had high values
T1 sequence (whole entry): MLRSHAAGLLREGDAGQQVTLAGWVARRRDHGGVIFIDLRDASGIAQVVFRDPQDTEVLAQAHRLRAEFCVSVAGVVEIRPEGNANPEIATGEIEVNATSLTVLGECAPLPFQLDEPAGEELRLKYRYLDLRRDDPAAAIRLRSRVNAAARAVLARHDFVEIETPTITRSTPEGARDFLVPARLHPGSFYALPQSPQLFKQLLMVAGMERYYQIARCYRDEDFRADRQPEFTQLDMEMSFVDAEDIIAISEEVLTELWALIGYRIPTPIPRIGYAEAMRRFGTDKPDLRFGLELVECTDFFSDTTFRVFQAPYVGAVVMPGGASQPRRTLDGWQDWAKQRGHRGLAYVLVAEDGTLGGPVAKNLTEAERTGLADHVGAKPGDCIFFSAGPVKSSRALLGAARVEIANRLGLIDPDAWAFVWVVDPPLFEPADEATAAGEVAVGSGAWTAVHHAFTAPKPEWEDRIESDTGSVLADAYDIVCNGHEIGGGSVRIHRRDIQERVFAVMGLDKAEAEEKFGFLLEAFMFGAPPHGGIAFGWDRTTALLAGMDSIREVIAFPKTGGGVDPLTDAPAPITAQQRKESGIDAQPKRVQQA

[2] = target: Shiga toxin 2 (Escherichia coli O157:H7) (UniProt P09385+P09386); experiment: E. coli 0.157:H7 Shiga Toxin SOP - stx2 screening assay; assay type: functional; set-up: scale not given: direction of the effect not stated beside the values; conditions: 30 µM

Structure (SMILES) | Percent Effect [1] [%] | Percent Effect [2] [%]
NCc1cn(-c2ccccc2C(=O)NCc2ccccc2)cn1 | -1.51 | -5.86
Cn1ncc2c(=O)[nH]c(CN(Cc3cccc(F)c3)C3CC3)nc21 | -6.19 | 3.9
CC1CCCN(CCNC(=O)c2ccn(-c3ccccc3)n2)C1 (stereo not drawn) | 5.86 | -20.3
Cc1nc(C)n(CC2CCCN(Cc3nc(C)c(C)o3)C2)n1 (stereo not drawn) | 7.92 | 5.16
COc1ccc(CNCc2ccc(N3CCCCC3)nc2)cc1OC | 1.06 | -82.1
Cn1ccc(C(=O)NCc2cccc(NC(=O)C3CCC3)c2)cc1=O | -0.879 | -48
Cc1cc(C[C@@H]2CCC[C@H]2NCc2ccccc2C(F)(F)F)on1 | 3.02 | 26
Cc1cc(C(=O)N2CCc3ncc(CN4CCOCC4)n3CC2)no1 | -4.02 | -7.88
COc1cccc(CNc2c(C)cnc3c2c(=O)n(C)c(=O)n3C)c1 | -3.02 | -31.1
COc1ccccc1CNC(=O)N1CCCC(NS(C)(=O)=O)C1 (stereo not drawn) | 1.76 | 23.8
Cc1nnc(N2CCC(CS(N)(=O)=O)CC2)c(C#N)c1C | 6.31 | 21.6
CCc1nc(C)c(C(=O)NCCN2CCN(C(C)=O)CC2)s1 | 0.0694 | -21.7
CCC1CN(C(=O)NCCOc2ccc3c(c2)OCO3)CCO1 (stereo not drawn) | -0.509 | -17.6
Cc1ccoc1-c1nnc(CNCCn2cccn2)o1 | 0.914 | -39.9
Cc1cc(C)c2nc(CN3CCCC(c4cc[nH]n4)C3)cc(O)c2c1 (stereo not drawn) | 4.05 | 0.0646
Cc1[nH]nc2ncc(C(=O)N3CCN(CC(C)C)CC3)cc12 | -2.36 | 33.6
COc1cccc2c1OCC(C(=O)NC1CCN(S(C)(=O)=O)CC1)C2 (stereo not drawn) | -3.65 | 11.1
O=C(Nc1ccccc1F)N(CCO)Cc1ccsc1 | -3.39 | 20.3
O=c1c(-c2ccnc(NC3CCOCC3)n2)cnc2sc(Cl)cn12 | -3.81 | -50
Nc1nc(CN2CCOC(Cn3cncn3)C2)nc2ccccc12 (stereo not drawn) | -1.84 | 5.62
CCc1nc(C2CCCN2C(=O)c2ncoc2CC)no1 (stereo not drawn) | -3.37 | 4.73
Cc1ccc(C2CSCCN2C(=O)C2=CCCC2)o1 (stereo not drawn) | 6.9 | 5.19
CCn1ccnc1CN1CCN(CCOc2ccccc2OC)CC1 | -3.95 | -17.6
O=C(O)c1coc(COc2cccc(F)c2)n1 | -2.21 | -2.73
Cn1cc(CCC(=O)N2C[C@H]3CC[C@@H]2CN(Cc2ccccc2)C3)cn1 | 2.92 | -3.02

Structure (SMILES) | Percent Effect [1] [%] | Percent Effect [2] [%]
CN(C)CC(=O)N1C[C@@H]2CC[C@H](Oc3ccccc3Cl)[C@@H]2C1 | 1.77 | 12.4
O=C(CN1CCOC(Cn2cccn2)C1)Nc1nncs1 (stereo not drawn) | -1.58 | -15.4
Cc1ccc(S(=O)(=O)N2C[C@@H]3C[C@@H](NC(=O)C(C)(C)C)[C@@H]3C2)cc1 | 1.47 | 6.78
O=C([C@H]1CCCO1)N1CC[C@H](O)[C@@H]1Cc1ccncc1 | -1.01 | 1.58
CCc1nccn1C1CCCN(C(=O)CCc2nccs2)C1 (stereo not drawn) | 2.69 | 16.2
CCOCC(O)CN1CCN(C(=O)c2cccc(F)c2)CC1 (stereo not drawn) | 0.145 | -5.86
O=C(c1cc(Cl)cc(Cl)c1)N1CCN(c2nccs2)CC1 | -0.345 | -14.9
CCn1cc(NC(=O)NCC(c2cccs2)N(C)C)cn1 (stereo not drawn) | -1.06 | 24.9
Cc1cnc(CN2CCCC(c3cc(C(F)(F)F)[nH]n3)C2)cn1 (stereo not drawn) | -6.86 | 7.14
Cn1cc(C(=O)NCc2cn3c(n2)CN(CC2CCOCC2)CC3)cn1 | -2.89 | -14.5
Cc1ccc(C(=O)N2CCCS2(=O)=O)cc1Cl | -5.6 | -5.68
COCCn1ccc(NC(=O)Nc2cccnc2)n1 | -2.04 | -43.4
CSCCNC(=O)c1ccc(OC2CCN(CC(C)(C)C)CC2)c(Cl)c1 | 1.62 | -38.1
CCn1ccnc1CN1CCN(CC(O)c2ccccc2)CC1 (stereo not drawn) | -5.63 | -31
CCOC(=O)N1CCN(C(=O)c2sc(-c3ccccc3F)nc2C)CC1 | 3.76 | -8.58
O=c1nc(SCc2cccnc2)c2c(n1CCO)CCC2 | -12 | 13.4
Cc1nn(CC(C)C)c(N(C)C)c1CNCc1cc2ccccc2[nH]1 | -2.12 | 31.1
COc1ccc(F)cc1C(C(=O)O)N1CCSCC1 (stereo not drawn) | 4.05 | 9.21
Cc1cccc(CNC(CN2CCN(C)CC2)c2ccccc2)c1 (stereo not drawn) | 3.03 | -5.1
CN(C)c1cc(C(=O)NCCc2nnc(-c3ccco3)[nH]2)ccn1 | -1.56 | -46.4
O=C(N1CCCC1)N1Cc2nccn2CC(CN2CCCC2)C1 (stereo not drawn) | -5.76 | 1.77
COCCN1C(=O)CCC12CCN(C(=O)CC1CC1)CC2 | 2.75 | 0.89
NC(=O)C1CCN(C(=O)c2ccn(-c3ccc(F)cc3)n2)C1 (stereo not drawn) | 9.24 | 3.03
Cc1cnccc1N1CCCN(C(=O)CCCc2cn[nH]c2)CC1 | -0.632 | -13.3
CC(=O)c1cccc(NC(=O)COc2c(C)n(C)ccc2=O)c1 | 1.07 | -59.3

Structure (SMILES) | Percent Effect [1] [%] | Percent Effect [2] [%]
O=C(Cn1cc(C(=O)O)ccc1=O)Nc1ccc(F)cc1Cl | -8.57 | -28.6
Cc1noc(C)c1C(=O)NCc1ccc(N2CCOC(C)C2)nc1 (stereo not drawn) | -1.75 | -60.1
Cc1cc(C)c2cc(CNCC3CCCO3)c3nn(C)c(=O)n3c2c1 (stereo not drawn) | 1.03 | 3.55
CCc1nc(CN(C)C2CCN(CCNS(=O)(=O)CC)C2)no1 (stereo not drawn) | 5.16 | -60.5
COc1ccc(-n2ccc(C(=O)N3CCN(C)CC3C)n2)cc1 (stereo not drawn) | -10.9 | -0.158
Cc1cccnc1NC(=O)CC1(Cn2cnnn2)CCCCC1 | 7.1 | 2.81
CN1C(=O)CC(c2cnn(C)c2)C12CCN(C(=O)C1CC=CC1)CC2 (stereo not drawn) | -2.73 | -0.198
CN(Cc1cnn(C)c1)C(=O)c1ccc(=O)n(C)n1 | -3.08 | -8.81
CNS(=O)(=O)c1cccc(C(C)NCc2nccn2C(C)C)c1 (stereo not drawn) | -2.07 | -29.6
N#Cc1ccnc(N2CCN(C(=O)NC3CCS(=O)(=O)C3)CC2)c1 (stereo not drawn) | -2.74 | 8.29
Cc1ccc(N2CCCC(NCc3cccc4c3OCCO4)C2)nn1 (stereo not drawn) | 4.13 | 19
CCC1=N[C@@]2(CC[C@@H]3CN(Cc4ccc(Cl)cc4)C[C@@H]32)C(=O)N1C | 3.65 | 3.45
Cc1nc(CNC(=O)NCC(O)c2cccc(Cl)c2)cs1 (stereo not drawn) | 1.01 | -16.9
CCn1ccnc1CN1CCCN(C(=O)c2cc(Cl)c[nH]2)CC1 | -5.23 | -18.9
Cc1nc(CN2C[C@@H]3CN(C(=O)c4ccnnc4)C[C@@H]3C2=O)cs1 | -3.71 | -1.02
Cn1cc(C(=O)NC[C@@H]2OC[C@H]3CN(Cc4ccco4)CC[C@H]32)cn1 | -0.729 | -33.5
CCN1CC2(CC1=O)CN(C(C)=O)CCN(C(=O)c1ccco1)C2 (stereo not drawn) | -3.81 | -35.2
O=C(CCc1cnn(-c2ccccc2)c1)N1CCCC(n2cccn2)C1 (stereo not drawn) | -0.589 | 26.2
O=C(CCc1cscn1)N1CCCC(n2ccnc2)C1 (stereo not drawn) | -3.19 | -12.2
CC1CCCN(Cc2coc(-c3cccc(F)c3)n2)C1 (stereo not drawn) | -10.1 | 7.24
CCN(C(=O)c1ccc(-n2ncc(C#N)c2N)cc1)C1CCCC1 | 6.53 | 6.02
Cc1nn(C)c(C)c1C1CCCN1Cc1nc(-c2ccco2)no1 (stereo not drawn) | -6.56 | -26.9
CCCc1nc(C)c(C(=O)NS(=O)(=O)c2ccc(C#N)cc2)s1 | 0.836 | 8.1
Cc1ccc(C)n1-c1ccc(C(=O)NCCNc2ncccn2)cc1 | 5.76 | 7.86
Cc1c(C(=O)NCC2CCCO2)nnn1-c1cccc2c1CCN(C)C2 (stereo not drawn) | 3.06 | -26.5

Structure (SMILES) | Percent Effect [1] [%] | Percent Effect [2] [%]
Cc1cc(C(=O)N2CCCC(c3noc(C)n3)C2)[nH]n1 (stereo not drawn) | -4.2 | -22.4
CCc1nc2ccccc2c(=O)n1CC1(O)CCN(S(C)(=O)=O)CC1 | 4.54 | -2.21
COc1ccc(C(=O)NS(=O)(=O)c2cncc(Br)c2)cc1OC | 0.457 | 3.4
CCOCC(=O)N1C[C@@H]2COC[C@H](c3nc(C)no3)[C@@H]2C1 | 2.15 | -13.8
CC(C)(C)c1n[nH]c(C2CN(C(=O)c3cc(Cl)c[nH]3)CCO2)n1 (stereo not drawn) | -4.97 | 0.626
COc1cccc(CN(C)Cc2cccc(C#N)c2)c1OC | -1.23 | 14.1
CC(C)OCc1ccc(CNC(=O)CC(F)(F)F)cc1 | -1.66 | 12.4
Cc1[nH]nc(CCC(=O)N2CCCC(OCc3cccnc3)C2)c1C (stereo not drawn) | -6.25 | 20
O=C(Cc1c[nH]c2ccccc12)N1CCC(Nc2cccnn2)CC1 | 1.83 | -4.79
O=C(Cc1cccc(F)c1)NCCNCc1cccc(O)c1 | 4.95 | -12.7
CC(c1ccc(Cl)cc1)N1CCN(CCS(C)(=O)=O)CC1 (stereo not drawn) | -1.84 | 1.09
Cc1ccoc1C(=O)N1CCO[C@H]2[C@H](OCCN(C)C)CC[C@@H]21 | -1.25 | -12.2
Cc1cc(S(=O)(=O)NCc2cccc(C(=O)N3CCCC3)c2)c(C)s1 | 2.16 | 5.68
CCn1ccnc1CNCC1CCN(CC(O)c2ccccc2)CC1 (stereo not drawn) | -3.48 | 0.429
O=S(=O)(C1CC1)N1C[C@H]2CCC[C@@]2(COc2ccccn2)C1 | 4.47 | -32.7
O=C(NCCCN1CCCC1)c1n[nH]c(=O)c2ccccc12 | -3.43 | -6.83
Cc1noc(C)c1CN1CC2(CCN(C(=O)c3c[nH]cn3)C2)CC1=O (stereo not drawn) | 0.582 | -14.1
CCOc1ccccc1-c1noc(CN2CCCC(O)C2)n1 (stereo not drawn) | -5.33 | 2.11
Cc1ccc(C(=O)N2CCC3(CC2)CC(N2CCCC2)C3)cc1 | 0.137 | -9.41
Cn1cc(C(=O)CC2CCCN2C(=O)c2n[nH]c3ccccc23)cn1 (stereo not drawn) | -3.71 | 0.49
COCc1ccccc1CNc1cc(N2CCCC2CO)ncn1 (stereo not drawn) | -1.49 | -4.23
O=C(NC1CC1)[C@@H]1CCO[C@@H]2CCN(C3CCOCC3)C[C@H]21 | 5.8 | -34.3
C[C@@H]1CN(C2(C(=O)N3CCCCCC3)Cc3ccccc3C2)C[C@H](C)O1 | -2.09 | 3.06
Cc1ccc(NC2CCN(C(=O)c3ccc(Cl)o3)CC2)nn1 | 1.75 | 7.55
